Rows were chosen to be rich in hits. Some 3.5% of all compounds tested hit in one or more screens of this group.
MITF primary: MITF inhibitors, primary screen, biochemical, AlphaScreen, human. Microphthalmia-associated transcription factor (Homo sapiens), O75030. AlphaScreen MITF homodimerization, bead proximity signal. inhibition, % at 2.6 µM. 0.91% of 650,000 active; in the data active = inhibition above about 50%
TEAD-YAP block: TEAD-YAP interaction inhibition, primary screen, TEAD-YAP interaction inhibitor project, luminescence, HEK-TIYL cells | TEAD-Gal4/YAP UAS-luciferase luminescence | inhibition, % at 9.12 µM | 1.4% of 640,000 active | AID 1259422, 2018; in the data active = inhibition above about 32%
FBW7 activator: FBW7 E3 ligase activators, primary screen, biochemical, AlphaScreen, human; F-box/WD repeat-containing protein 7 (Homo sapiens), Q969H0; 0.13% of 650,000 active; AlphaScreen FBW7–phospho-cyclin E peptide binding, activator screen; normalized activity (activation), % at 26.1 µM; in the data active = normalized activity above about 1.9%;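 note: purified mutant Fbw7 with reduced substrate affinity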
GPR151 activ: activators of human GPR151, primary screen, cell-based, PathHunter beta-arrestin, luminescence; activation, % at 11.2 µM; G-protein coupled receptor 151 (Homo sapiens), Q8TDV0; 1% of 650,000 active; PathHunter beta-arrestin GPR151 cells; in the data active = activation above about 4.9%
GPR151 confirm: GPR151 activators, triplicate retest, confirmation, cell-based, PathHunter beta-arrestin, luminescence. shares compounds with GPR151 activ. GPR151 PathHunter beta-arrestin cells, 90 min; % of EA-reagent control over plate median. activation, % at 11.2 µM. 6,700 tested, under 10 active. AID 1508609, 2020;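 active = mean percent activation across replicates above the confirmation screen cutoff of 4.91%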
GPR119 counter: GPR119 activators in beta-arrestin cells, counter-screen for GPR151 activator project, cell-based, PathHunter beta-arrestin, luminescence, triplicate; activation, % at 11.2 µM; AID 1508611, 2020; shares compounds with GPR151 activ; 0.3% of 6,700 active; 90 min; 0 = compound-well median, 100 = enzyme-acceptor control;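 active = mean percent activation in the counterscreen above 29.09%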;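 note: counterscreen on off-target GPR119 to flag nonselective hits from the GPR151 activator screen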
Target sequence (Q8TDV5 whole entry, looked up): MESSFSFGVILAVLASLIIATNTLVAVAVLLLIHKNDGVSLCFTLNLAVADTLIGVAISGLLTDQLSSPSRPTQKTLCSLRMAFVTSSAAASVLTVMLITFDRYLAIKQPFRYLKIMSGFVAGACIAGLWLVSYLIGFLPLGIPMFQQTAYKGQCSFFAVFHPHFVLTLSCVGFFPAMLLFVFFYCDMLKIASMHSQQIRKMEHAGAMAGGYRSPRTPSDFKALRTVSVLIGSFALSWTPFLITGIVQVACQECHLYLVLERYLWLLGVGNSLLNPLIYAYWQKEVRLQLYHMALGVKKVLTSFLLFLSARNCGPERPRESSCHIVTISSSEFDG
Hits are given with their value; i = inactive; nt = no result given.

SMILES	MITF primary	TEAD-YAP block	FBW7 activator	GPR151 activ	GPR151 confirm	GPR119 counter
CN1CCN(CCC(=O)N/N=C/c2ccc(O)cc2O)CC1	i	i	i	i	nt	nt
Cc1cccc(-c2nc(C)cc(NCCc3ccccn3)n2)c1	i	i	i	5.8	i	i
Cc1cccn2c(=O)c3c(nc12)CCN(C(=O)Nc1cccc(F)c1)C3	i	i	i	i	nt	nt
CC1CC(OC(=O)C(O)c2ccccc2)CC(C)(C)C1 (centres undefined)	i	i	i	6.6	i	i
CCCCn1c(=NC(=O)C(C)(C)C)c(C(=O)OCC)cc2c(=O)n3ccccc3nc21	i	i	i	5.3	i	i
CC(C)N(C)Cc1nnnn1CC(=O)NCC(c1ccccc1)c1ccccc1	i	i	i	i	nt	nt
CS(=O)(=O)c1ccc(C(O)CCN2CCCCC2)cc1 (centres undefined)	i	i	i	i	nt	nt
O=C(c1ccc2ccccc2n1)N1CCOCC1	i	i	i	5.4	i	i
COc1ccc(C)cc1S(=O)(=O)N1CCC(C(=O)Nc2cccc(C(C)=O)c2)CC1	i	i	i	6.1	i	i
COCCCN1C(=O)/C(=C/c2ccc(C)cc2)SC1=S	i	i	i	i	nt	nt
CCOC(=O)C1=C(C)N=c2s/c(=C\c3ccc(Br)o3)c(=O)n2C1c1ccc(OC(C)C)cc1 (centres undefined)	i	i	i	5.0	i	i
C[C@H]1C(=O)N2CCN(C(=O)c3cc(F)c(F)cc3F)C[C@@H]2C(=O)N1C	i	i	i	i	nt	nt
O=C(COC(=O)c1cccc(S(=O)(=O)NCC(F)(F)F)c1)c1ccccc1	i	i	i	5.6	i	i
Cc1sc(N)nc1-c1ccc2c(c1)CC(C)N2S(C)(=O)=O (centres undefined)	i	i	i	i	nt	nt
O=c1[nH]c2cc(Cl)c(Cl)cc2[nH]c1=O	i	i	i	5.5	i	i
Cc1cc2c(cc1S(=O)(=O)Nc1ccccn1)OCCN2C	i	i	i	i	nt	nt
COc1ccc(N(CC(=O)NCCc2ccc(Cl)cc2)S(=O)(=O)c2ccccc2)c(OC)c1	i	i	i	i	nt	nt
CCn1c(-c2ccc(Cl)cc2)csc1=Nc1ccccc1	i	i	i	i	nt	nt
CC(C)N(Cc1ccccc1)S(=O)(=O)c1ccc2[nH]c(=O)ccc2c1	i	i	i	i	nt	nt
COc1ccccc1CN1CCN(S(C)(=O)=O)CC1	i	i	i	i	nt	nt
O=C(Nc1cccc(S(=O)(=O)NCc2ccco2)c1)c1cc(F)c(F)c(F)c1F	i	i	i	4.9	i	i
CCC(C)NCCOc1ccc([N+](=O)[O-])cc1 (centres undefined)	i	i	i	6.6	i	i
N#Cc1ccc(NC(=O)CCCc2ccccc2)cc1	i	i	i	5.1	i	i
Nc1nonc1C(=O)N/N=C\c1ccc(O)c(O)c1	i	i	i	i	nt	nt
COc1cc2nc(NC(=O)C3=COCCO3)sc2cc1OC	i	i	i	i	nt	nt
SMILES	MITF primary	TEAD-YAP block	FBW7 activator	GPR151 activ	GPR151 confirm	GPR119 counter
Cc1cccc(OCC(=O)Nc2ccc(S(=O)(=O)N3CCOCC3)cc2)c1	i	i	i	i	nt	nt
OCCC1CN(Cc2cc(F)cc(F)c2)CCN1Cc1ccccc1F (centres undefined)	i	i	i	i	nt	nt
NNc1nc(NN)nc(N(c2ccccc2)c2ccccc2)n1	i	i	i	i	nt	nt
CCN(CC)C(=O)C1CCCN(c2cc(C(=O)NCCN(C(C)C)C(C)C)ccn2)C1 (centres undefined)	i	i	i	6.2	i	i
COc1ccc(C2CC(c3ccccc3)=NN2C(=O)CSc2cccc[n+]2[O-])cc1 (centres undefined)	i	i	i	5.0	i	i
CCc1nn(CC(=O)OC(C)C)c(=O)c2cc3oc(C)cc3n12	i	i	i	5.4	i	i
O=C(C1CCN(C2CC(=O)N(c3ccc(C(F)(F)F)cc3)C2=O)CC1)N1CCCCC1 (centres undefined)	i	i	i	i	nt	nt
CCCCOc1ccc(-c2nnc(-c3ccc(-c4ccccc4)cc3)o2)cc1	i	i	i	5.5	i	i
CNC(=O)/C=C/c1cccc(C(F)(F)F)c1	i	i	i	6.1	i	i
COc1ccc(/C(O)=C2/C(=O)C(=O)N(CCCO)C2c2cccc(Cl)c2)cc1F (centres undefined)	i	i	i	6.8	i	i
CC#CCN1C(=O)NC(CCc2ccccc2)(C2CCN(C(=O)C#CC)CC2)C1=O (centres undefined)	i	i	i	7.0	i	i
Cc1cc(Nc2ccc(N3CCOCC3)cc2)nc(Nc2ccc(N3CCOCC3)cc2)n1	i	i	i	i	nt	nt
COc1ccc(/C=c2\sc3nc(-c4ccncc4)nn3c2=O)cc1OC	i	i	i	i	nt	nt
COC(=O)C1=C(O)/C(=C\c2ccc(F)cc2)N=C1C	i	i	i	8.6	i	i
O=C(Cn1ncc2ccccc21)NCc1cccc(Br)c1	i	i	i	i	nt	nt
CC(C)(C)C(=O)COC(=O)CCC(=O)c1cccs1	i	i	i	6.1	i	i
CN(C)c1ccc(/C=C2\C(=O)ON=C2c2ccccc2)cc1[N+](=O)[O-]	72.3	i	i	5.8	i	i
O=C(NCCO)c1cccc(N2C(=O)c3ccccc3C2=O)c1	i	i	i	7.6	i	i
COc1cccc(OC)c1-c1[nH]nc2nc(-c3ccc(=O)[nH]c3)ccc12	i	i	i	6.7	i	i
N#CCCn1cc(C=O)c(-c2ccc(-c3ccccc3)cc2)n1	i	i	i	5.5	i	i

Compound activity from PubChem BioAssay.
